This is a sample that favours compounds with a hit; in the whole collection about 0.51% have one here.
Tat export inh: E. coli Tat export inhibitors, primary screen, MC4100, TorA-mCherry reporter, fluorescence, single point; inhibition, % at 10 µM; hit rate 0.036% among 340,000; AID 488895, 2010;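 active = mean replicate inhibition at least 50% and at least half of replicates individually reaching 50%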;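 also: exported cargo escapes ClpAP degradation while cytoplasmic cargo is degraded and loses fluorescence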
phage Ecoli inh: growth loss of phage-infected E. coli, primary screen, RecBCD inhibitor project, absorbance, with phage, HTS. hit rate 0.26% among 360,000. AID 651602, 2012. inhibition, % at 11.9 µM; in the data active = inhibition above about 11%
E coli growth-1: E. coli growth inhibition, primary screen, OD600; OD600 absorbance (concentration not given with the values); hit rate 0.21% among 330,000; AID 1053175, 2014; Escherichia coli growth, 23 h; stronger effect = lower value;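 active = OD600 absorbance below the run mean of sample wells minus 3.6 SD, in any replicate, cut at about 0.56 in these data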
AddAB inh: growth inhibition of E. coli expressing H. pylori AddAB, primary screen, AddAB inhibitor project, absorbance; inhibition, % at 11.9 µM; hit rate 0.29% among 330,000; in the data active = inhibition above about 12%
E coli growth-2: E. coli V3065 growth inhibition, primary screen, counter-screen for AddAB inhibitor project, absorbance, OD600 | inhibition, % at 11.9 µM | AID 449728, 2010 | 18 h | hit rate 0.27% among 330,000;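 active = inhibition above the campaign's mean inhibition across all tested compounds plus 3 SD, cut at about 9.9% in these data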;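 also: uninfected addAB+ strain grown without phage in ampicillin broth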
RecBCD conf: growth loss of phage-infected RecBCD+ E. coli, confirmation, RecBCD inhibitor project, absorbance, E. coli V66, T4 gene 2 phage | shares compounds with phage Ecoli inh | E. coli V66 + T4 2- phage, growth OD | inhibition, % at 11.9 µM | hit rate 45% among 890 | AID 651982, 2013;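 active = mean inhibition over triplicates exceeding the hit threshold derived in the original primary screen, cut at about 11% in these data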
Ecoli viability: E. coli viability inhibition, counter-screen for RecBCD inhibitor project, absorbance, high throughput; shares compounds with phage Ecoli inh; absorbance (OD) growth; inhibition, % at 11.9 µM; hit rate 29% among 890; AID 651983, 2013; in the data active = inhibition above about 20%;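 also: E. coli strain V66 grown with compound alone and no phage infection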
AddAB counter: growth loss of phage-infected AddAB-carrying E. coli, confirmation, counter-screen for RecBCD inhibitor project, absorbance, E. coli V3065, T4 phage; shares compounds with phage Ecoli inh; E. coli expressing H. pylori AddAB + T4 phage, OD growth; gene 2 mutant T4, recBCD-deleted host; inhibition, % at 11.9 µM; hit rate 45% among 890; AID 651984, 2013;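 active = mean inhibition above the solvent-only control wells' mean plus 3 SD, cut at about 22% in these data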;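 also: higher means less bacterial growth from phage killing when AddAB is blocked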
Of the large screens only hits and unclear results are named; the others gave an inactive call (follow-up assays come after a bar, where shown); ! = repeats disagree.

Cc1ccc(NC(=O)C(c2ccccc2)c2ccccc2)nc1	none
CN(C)C(=O)/C(=C/c1ccc(-c2cccc([N+](=O)[O-])c2)o1)NC(=O)c1ccccc1	phage Ecoli inh 19 | RecBCD conf inactive | Ecoli viability inactive | AddAB counter inactive
CCOC(=O)CCC(=O)O[C@H]1[C@H](O[C@@H]2[C@@H](C)[C@H](O[C@H]3C[C@@](C)(OC)[C@@H](O)[C@H](C)O3)[C@@H](C)C(=O)O[C@H](CC)[C@@](C)(O)[C@H](O)[C@@H](C)C(=O)[C@H](C)C[C@@]2(C)O)O[C@H](C)C[C@@H]1N(C)C	phage Ecoli inh 26.3, AddAB inh 24.9, E coli growth-2 22.1 (no result: E coli growth-1) | RecBCD conf 13.7 | Ecoli viability inactive | AddAB counter inactive
Cc1ccc(/C=N/NC(=O)c2nnn(-c3nonc3N)c2CNc2ccccc2)cc1	none (no result: E coli growth-1)
O=C(O)c1ccc(NN=Cc2ccc(OC(=O)c3ccccc3Cl)cc2)cc1	none (no result: Tat export inh, phage Ecoli inh, AddAB inh, E coli growth-2)
COc1ccc(C=CC(=O)c2ccc(OC)cc2O)cc1	none (no result: Tat export inh, phage Ecoli inh, AddAB inh, E coli growth-2)
O=[N+]([O-])c1ccc(O)c(C2CCCCC2)c1	phage Ecoli inh 12.0, E coli growth-1 0.188 (no result: AddAB inh, E coli growth-2) | RecBCD conf inactive | Ecoli viability inactive | AddAB counter inactive
CNC(=O)Nc1cccc(C(F)(F)F)c1	none
CC[n+]1c(/C=C/c2ccc(OC)c(OC)c2)ccc2ccccc21	none
COc1cc(N(C)C)ccc1C=c1c2ccccc2n2c1cc(-c1ccccc1)[n+]2C	phage Ecoli inh 28 (no result: E coli growth-1, AddAB inh, E coli growth-2) | RecBCD conf 32 | Ecoli viability 36 | AddAB counter 97
Cc1ccc2c(c1)n([O-])c1c([n+]2=O)CCCC1	none
COc1ccc(C2C=CCN(S(=O)(=O)c3cccc4cccnc34)C(C)C(=O)N2Cc2ccc(F)cc2)cc1 (stereo not given)	none (no result: Tat export inh, phage Ecoli inh, AddAB inh, E coli growth-2)
COc1cc(OC)c(OC)cc1/C=N/NC(=O)c1cc(-c2cccn2C)n[nH]1	none (no result: E coli growth-1)
O=C(N/N=C/C(Br)=C/c1ccccc1)c1ccncc1	none (no result: E coli growth-1)
N#CCCN(C(=O)CSc1nc2ccccc2c(=O)[nH]1)c1ccc(F)cc1	phage Ecoli inh 12 | RecBCD conf inactive | Ecoli viability inactive | AddAB counter inactive
CC(=O)N1C(C)C=C[C@]1(Cc1ccccc1)C(=O)NCCN1CCOCC1 (stereo not given in full)	none (no result: Tat export inh, phage Ecoli inh, AddAB inh, E coli growth-2)
O=C(Cn1ccccc1=S)c1ccc(Cl)c(Cl)c1	none (no result: Tat export inh)
C[C@@]12C(=O)Nc3ccccc3C(=O)N1C1c3cc(Br)ccc3OCC1C2c1ccccc1 (stereo not given in full)	none (no result: Tat export inh, phage Ecoli inh, AddAB inh, E coli growth-2)
Cc1ccc(C(=O)NC2CCCCN(C)C2=O)cc1 (stereo not given)	none (no result: Tat export inh, E coli growth-1, AddAB inh, E coli growth-2)
CC(=NNC(=S)N1CCC1)c1ccccn1	phage Ecoli inh 41 (no result: E coli growth-1, AddAB inh, E coli growth-2) | RecBCD conf 43 | Ecoli viability 52 | AddAB counter 41
CC(CO)NC(=O)C1CC1C(NP(=O)(c1ccccc1)c1ccccc1)c1ccccc1 (stereo not given)	none (no result: Tat export inh, phage Ecoli inh, AddAB inh, E coli growth-2)
Cc1cc(C(O)c2ncc(-c3ccc(Oc4ccccc4)cc3)[nH]2)ccc1F (stereo not given)	phage Ecoli inh 11 (no result: Tat export inh, E coli growth-1, AddAB inh, E coli growth-2) | RecBCD conf inactive | Ecoli viability inactive | AddAB counter inactive
O=C(Nc1ccccc1)Nc1cc(OCC(F)(F)F)cc(OCC(F)(F)F)c1	phage Ecoli inh 16 (no result: AddAB inh, E coli growth-2) | RecBCD conf inactive | Ecoli viability inactive | AddAB counter inactive
CCCCC(=O)NC(c1ccc(Cl)cc1Cl)c1ccc2cccnc2c1O (stereo not given)	phage Ecoli inh 19.4 (no result: E coli growth-1, AddAB inh, E coli growth-2) | RecBCD conf 12.8 | Ecoli viability inactive | AddAB counter 30.9
COc1ccc(C(NC(C)=O)c2cc(Cl)c3cccnc3c2O)cc1 (stereo not given)	phage Ecoli inh 14.1, E coli growth-2 19.5 | RecBCD conf inactive | Ecoli viability inactive | AddAB counter inactive
CCn1cc(C(=O)N2CCN(c3ccc([N+](=O)[O-])cc3)CC2)c(=O)c2ccc(C)nc21	none
On1c(-c2ccccc2)nc2ccccc21	none
O=C(Nc1nc(-c2cccs2)c(C(=O)C(F)(F)F)s1)c1ccccc1	none
Cc1[nH]nc(C(F)(F)F)c1N=NN1CCOCC1	Tat export inh 82.9, phage Ecoli inh 99.6 (no result: E coli growth-1, AddAB inh, E coli growth-2) | RecBCD conf 99.2 | Ecoli viability 103.0 | AddAB counter 100.3
O=C(CSc1nnc(-c2ccccc2)n1Cc1ccccc1)NNC(=O)c1ccccc1O	phage Ecoli inh 12 | RecBCD conf inactive | Ecoli viability inactive | AddAB counter inactive
O=C(NC(Nc1nc2ccc([N+](=O)[O-])cc2s1)(C(F)(F)F)C(F)(F)F)c1ccccc1Cl	phage Ecoli inh 15, AddAB inh 14, E coli growth-2 11 | RecBCD conf inactive | Ecoli viability inactive | AddAB counter inactive
Cc1ccc2c(Cl)cc(Cl)c(O)c2n1	Tat export inh inconclusive, phage Ecoli inh 13, E coli growth-1 0.064 (no result: AddAB inh, E coli growth-2) | RecBCD conf inactive | Ecoli viability inactive | AddAB counter inactive
O=C(Nc1ccccc1)Nc1ccc(Br)c(Cl)c1	phage Ecoli inh 12 | RecBCD conf inactive | Ecoli viability inactive | AddAB counter inactive
Oc1cccc2ccc(Nc3ccccn3)nc12	phage Ecoli inh 12.2, E coli growth-2 18.0 | RecBCD conf inactive | Ecoli viability inactive | AddAB counter inactive
CC(=NNc1nc2ccccc2o1)c1ncccn1	phage Ecoli inh 30 (no result: E coli growth-1, AddAB inh, E coli growth-2) | RecBCD conf 29 | Ecoli viability 36 | AddAB counter inactive
O=C(Nc1ncc([N+](=O)[O-])s1)C1CC(=O)N(c2ccc(F)cc2)C1 (stereo not given)	none
FC(F)(F)Sc1ccc(NC(=S)NCc2ccccc2)cc1	phage Ecoli inh 13, E coli growth-2 10 | RecBCD conf inactive | Ecoli viability inactive | AddAB counter inactive
Cc1noc(NS(=O)(=O)c2ccc(N)cc2)c1C	phage Ecoli inh 11 | RecBCD conf inactive | Ecoli viability inactive | AddAB counter 23
Cc1ccc(S(=O)(=O)N2C(c3cccc(Cl)c3)CC=C(C(=O)O)C2c2ccc(F)cc2)cc1 (stereo not given)	none (no result: Tat export inh, phage Ecoli inh, AddAB inh, E coli growth-2)
O=Nc1nc2ncccn2c1-c1ccccc1	phage Ecoli inh 15 (no result: E coli growth-1, AddAB inh, E coli growth-2) | RecBCD conf inactive | Ecoli viability inactive | AddAB counter 95
CN1CCN(C(=O)N(c2ccccc2)c2ccccc2)CC1	phage Ecoli inh 98.4 | RecBCD conf inactive | Ecoli viability inactive | AddAB counter inactive
NC(=S)NN=Cc1nccc2c(C(F)(F)C(F)(F)C(F)(F)F)cccc12	phage Ecoli inh 15 (no result: Tat export inh, E coli growth-1, AddAB inh, E coli growth-2) | RecBCD conf inactive | Ecoli viability inactive | AddAB counter inactive
COc1ccc(N2C(=O)N3C(c4ccc(Br)cc4)C4C(=O)N(C(C)(C)C)C(=O)C4[C@]3(Cc3ccccc3)C2=O)cc1 (stereo not given in full)	none (no result: Tat export inh, phage Ecoli inh, AddAB inh, E coli growth-2)

Compound activity (PubChem BioAssay)
